Experimental findings from PubChem BioAssay (EPA / NIEHS) are described below.

Test [1] in a line: ATG_NFI_CIS: Attagene CIS-FACTORIAL HepG2 Assay for human Nuclear Factor I (NFI) (AID 2282989; active = hit-call score of the fitted dose curve at least 0.9, where 1 is the maximum; inactive = score below 0.9). Conditions: HepG2 cis-regulatory reporter, NFI response element transcription; actives raise or lower the signal. Put shortly: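 Multiplexed cis-reporter system in human HepG2 cells reports native TF activity as reporter mRNA induction 24 h post-dose. Fragments labelled with 6-FAM, HpaI-digested and resolved by capillary electrophoresis; activity fitted both directions versus DMSO.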

Test [2] deals with Myc proto-oncogene protein (Homo sapiens) (UniProt P01106). In words: ATG_Myc_CIS: Attagene CIS-FACTORIAL HepG2 Assay for human Myelocytomatosis (Myc) Proto-Oncogene Transcription Factor (AID 2282990; active = hit-call score of the fitted dose curve at least 0.9, where 1 is the maximum; inactive = score below 0.9). Conditions: HepG2, Attagene cis-reporter transcription factor activity; actives raise or lower the signal. Put shortly:
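Cells of the HepG2 human liver line bear multiple cis-driven reporter transcription units. Reporter mRNA after 24 h exposure is reverse-transcribed, amplified, labelled and resolved by capillary electrophoresis, with gain- or loss-of-signal fitting relative to DMSO.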

The nature of test [3]: ATG_NRF2_ARE_CIS: Attagene CIS-FACTORIAL HepG2 Assay for human Nuclear Factor Erythroid 2 Related Factor 2 (NFR2) response to Antioxidant Response Elements (ARE) (AID 2282992; active = hit-call score of the fitted dose curve at least 0.9, where 1 is the maximum; inactive = score below 0.9). Conditions: HepG2 Attagene ARE/NRF2 reporter, transcription factor activity; actives raise or lower the signal. In outline: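 Using transiently transfected HepG2 cells exposed for 24 h, reporter mRNA levels were determined by RT-PCR with fluorescent primer extension and capillary electrophoresis, analysed for gain or loss of signal against DMSO.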

Test [4] has as its target Cellular tumor antigen p53 (Homo sapiens) (UniProt P04637). In words: ATG_p53_CIS: Attagene CIS-FACTORIAL HepG2 Assay for human p53 Transcription Factor (AID 2282994; active = hit-call score of the fitted dose curve at least 0.9, where 1 is the maximum; inactive = score below 0.9). The settings on record: HepG2 p53 cis-element reporter, Attagene mRNA; actives raise or lower the signal. Put shortly:
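In HepG2 cells, reporter transcription units under cis-regulatory promoters were transiently introduced. Following 24 h treatment, RNA was processed to labelled, digested cDNA fragments read by capillary electrophoresis; fitting was bidirectional versus DMSO.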

Test [5] concerns the target human Peroxisome Proliferator-activated Receptor delta (PPARd), PPARD (gene 5467) (UniProt Q03181). Put plainly: ATG_PPARd_TRANS: Attagene TRANS-FACTORIAL HepG2 Assay for human Peroxisome Proliferator-activated Receptor delta (PPARd) (AID 2283002). Put shortly: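 Cell-based TRANS reporter: HepG2, transient MRTU transfection, 24 h exposure. Readout = reporter mRNA (RT-PCR/CE, 6-FAM). Gain-of-signal fit vs DMSO control.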

In test [6] the target is human Retinoic Acid Receptor beta (RARb), RARB (gene 5915) (UniProt P10826). Put plainly: ATG_RARb_TRANS: Attagene TRANS-FACTORIAL HepG2 Assay for human Retinoic Acid Receptor beta (AID 2283004). Put shortly:
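HepG2, transient MRTU transfection, NR–Gal4 chimera, 24 h treatment; RT-PCR plus CE fluorescence detection of reporter mRNA; gain of signal vs DMSO.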

For test [7], the target named is Retinoic acid receptor alpha (Homo sapiens) (UniProt P10276). Put plainly: ATG_RARa_TRANS: Attagene TRANS-FACTORIAL HepG2 Assay for human Retinoic Acid Receptor alpha (RARa) (AID 2283005). Put shortly: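 Reporter transcripts, measured by RT-PCR with fluorescent labeling and capillary electrophoresis after 24 h dosing, reflect activity of an exogenous human RARa–GAL4 fusion in transiently transfected HepG2. Fitted for increase relative to DMSO.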
Retinoic acid receptor alpha (Homo sapiens), sequence (P10276 whole entry, looked up, the tested form may be a part): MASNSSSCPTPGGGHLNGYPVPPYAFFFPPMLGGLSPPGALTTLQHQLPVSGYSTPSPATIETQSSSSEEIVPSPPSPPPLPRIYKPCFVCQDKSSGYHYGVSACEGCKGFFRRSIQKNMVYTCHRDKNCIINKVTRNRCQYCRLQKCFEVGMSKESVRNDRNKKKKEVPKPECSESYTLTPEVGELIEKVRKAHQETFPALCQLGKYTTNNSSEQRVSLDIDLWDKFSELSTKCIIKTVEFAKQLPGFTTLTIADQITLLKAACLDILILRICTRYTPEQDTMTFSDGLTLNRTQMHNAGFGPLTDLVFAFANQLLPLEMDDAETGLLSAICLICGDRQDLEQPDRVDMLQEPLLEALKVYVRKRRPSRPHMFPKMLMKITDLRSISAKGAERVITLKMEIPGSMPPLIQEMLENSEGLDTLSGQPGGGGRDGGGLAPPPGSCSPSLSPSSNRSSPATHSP

Test [8] addresses human Retinoic Acid Receptor gamma (RARg), RARG (gene 5916) (UniProt P13631). Put plainly: ATG_RARg_TRANS: Attagene TRANS-FACTORIAL HepG2 Assay for human Retinoic Acid Receptor gamma (RARg) (AID 2283009). In outline:
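Readout: reporter transcript levels via RT-PCR, 6-FAM primer-extension labelling, HpaI digestion and capillary electrophoresis. Cells: HepG2 carrying transfected RARg-GAL4 chimera plus UAS reporter set. Dosing 24 h; DMSO negative control.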

For test [9], the target named is human RAR-related Orphan Receptor beta (RORb), RORB (gene 6096) (UniProt Q92753). Put plainly: ATG_RORb_TRANS: Attagene TRANS-FACTORIAL HepG2 Assay for human RAR-related Orphan Receptor beta (RORb) (AID 2283010). Put shortly:
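HepG2, transient MRTU transfection (GAL4-UAS reporters, exogenous NR-Gal4 chimeras); 24 h compound exposure; total RNA → RT-PCR → 6-FAM primer extension → HpaI digest → CE fluorescence. Positive direction vs DMSO baseline.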

Test [10] deals with human RAR-related Orphan Receptor gamma (RORg), RORC (gene 6097) (UniProt P51449). Put plainly: ATG_RORg_TRANS: Attagene TRANS-FACTORIAL HepG2 Assay for human RAR-related Orphan Receptor gamma (RORg) (AID 2283011). In outline:
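Activity is scored as increase in GAL4-UAS reporter mRNA over DMSO, detected by fluorescent RT-PCR and capillary electrophoresis in HepG2 cells transiently expressing a RORg-Gal4 chimera, 24 h after dosing.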

Test [11] can be described thus: ATG_Oct_MLP_CIS: Attagene CIS-FACTORIAL HepG2 Assay for human Octamer-Binding Transcription Factor (Oct) (AID 2282993; active = hit-call score of the fitted dose curve at least 0.9, where 1 is the maximum; inactive = score below 0.9). The settings on record: HepG2 Attagene cis-factorial Oct reporter, mRNA; actives raise or lower the signal. Put shortly:
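After 24 h compound exposure, transfected HepG2 cells were lysed for total RNA; reporter-specific cDNA was PCR-amplified, fluorescently labelled and sized by capillary electrophoresis. Bidirectional curve fitting used DMSO as baseline.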

In test [12] the target is human Peroxisome Proliferator-activated Receptor alpha (PPARa), PPARA (gene 5465) (UniProt Q07869). Put plainly: ATG_PPARa_TRANS: Attagene TRANS-FACTORIAL HepG2 Assay for human Peroxisome Proliferator-activated Receptor alpha (PPARa) (AID 2283001). Put shortly:
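Transfected HepG2 cells treated with test chemical for 24 h. RNA isolated, reverse-transcribed with oligo(dT), PCR-amplified, FAM-labelled and HpaI-digested. Fragments sized by capillary electrophoresis; gain-of-signal fit relative to DMSO.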

Test [13] deals with Peroxisome proliferator-activated receptor gamma (Homo sapiens) (UniProt P37231). In words: ATG_PPARg_TRANS: Attagene TRANS-FACTORIAL HepG2 Assay for human Peroxisome Proliferator-activated Receptor-gamma (PPARg) (AID 2283007). Put shortly:
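Liver-derived HepG2 cells expressing an exogenous NR-Gal4 chimera alongside GAL4-UAS reporter genes; 24 h exposure. Fluorescence of reporter RT-PCR products, separated by capillary electrophoresis, gives mRNA induction relative to DMSO.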

Test [14] concerns the target Nuclear receptor subfamily 1 group I member 2 (Homo sapiens) (UniProt O75469). Put plainly: ATG_PXR_TRANS: Attagene TRANS-FACTORIAL HepG2 Assay for human Pregnane X Receptor (PXR) (AID 2283008). In outline: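 Multiplexed TRANS reporter panel in HepG2; this component tracks PXR-Gal4-driven reporter mRNA after 24 h dosing, measured by RT-PCR with capillary electrophoresis fluorescence, fitted against DMSO.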

Inconclusive results are not listed. The source made the active and inactive calls. The calls were made as follows, unless noted: active = hit-call score of the fitted dose curve at least 0.9, where 1 is the maximum; inconclusive = response in the unintended direction; inactive = score below 0.9.

human RAR-related Orphan Receptor gamma (RORg), RORC (gene 6097), sequence (P51449 whole entry, looked up, the tested form may be a part): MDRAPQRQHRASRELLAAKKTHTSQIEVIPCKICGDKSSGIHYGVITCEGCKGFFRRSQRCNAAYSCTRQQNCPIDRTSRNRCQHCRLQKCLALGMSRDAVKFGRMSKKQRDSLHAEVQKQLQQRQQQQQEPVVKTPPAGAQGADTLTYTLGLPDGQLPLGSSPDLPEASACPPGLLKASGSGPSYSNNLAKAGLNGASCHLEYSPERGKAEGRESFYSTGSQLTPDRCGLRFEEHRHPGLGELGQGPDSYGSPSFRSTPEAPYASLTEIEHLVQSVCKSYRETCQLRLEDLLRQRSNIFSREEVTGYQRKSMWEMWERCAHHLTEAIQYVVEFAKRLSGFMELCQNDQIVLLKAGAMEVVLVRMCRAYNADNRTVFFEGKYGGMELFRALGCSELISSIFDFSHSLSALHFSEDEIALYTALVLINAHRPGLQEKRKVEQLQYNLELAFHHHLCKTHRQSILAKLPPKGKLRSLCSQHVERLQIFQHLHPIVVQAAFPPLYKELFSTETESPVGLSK
Peroxisome proliferator-activated receptor gamma (Homo sapiens), sequence (P37231 whole entry, looked up, the tested form may be a part): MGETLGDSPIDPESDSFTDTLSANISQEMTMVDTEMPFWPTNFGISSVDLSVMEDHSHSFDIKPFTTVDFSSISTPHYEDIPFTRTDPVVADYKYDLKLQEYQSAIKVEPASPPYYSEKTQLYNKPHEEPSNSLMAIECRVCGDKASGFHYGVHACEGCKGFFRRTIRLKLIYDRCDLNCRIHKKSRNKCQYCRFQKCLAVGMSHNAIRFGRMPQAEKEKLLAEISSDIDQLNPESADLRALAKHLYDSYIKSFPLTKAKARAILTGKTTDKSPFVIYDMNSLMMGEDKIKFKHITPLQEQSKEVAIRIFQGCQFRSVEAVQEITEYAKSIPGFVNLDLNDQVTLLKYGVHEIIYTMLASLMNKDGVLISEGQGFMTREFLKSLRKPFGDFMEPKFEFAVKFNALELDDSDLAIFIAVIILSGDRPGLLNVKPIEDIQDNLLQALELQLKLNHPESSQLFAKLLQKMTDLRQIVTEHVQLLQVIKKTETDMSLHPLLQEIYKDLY
human RAR-related Orphan Receptor beta (RORb), RORB (gene 6096), sequence (Q92753 whole entry, looked up, the tested form may be a part): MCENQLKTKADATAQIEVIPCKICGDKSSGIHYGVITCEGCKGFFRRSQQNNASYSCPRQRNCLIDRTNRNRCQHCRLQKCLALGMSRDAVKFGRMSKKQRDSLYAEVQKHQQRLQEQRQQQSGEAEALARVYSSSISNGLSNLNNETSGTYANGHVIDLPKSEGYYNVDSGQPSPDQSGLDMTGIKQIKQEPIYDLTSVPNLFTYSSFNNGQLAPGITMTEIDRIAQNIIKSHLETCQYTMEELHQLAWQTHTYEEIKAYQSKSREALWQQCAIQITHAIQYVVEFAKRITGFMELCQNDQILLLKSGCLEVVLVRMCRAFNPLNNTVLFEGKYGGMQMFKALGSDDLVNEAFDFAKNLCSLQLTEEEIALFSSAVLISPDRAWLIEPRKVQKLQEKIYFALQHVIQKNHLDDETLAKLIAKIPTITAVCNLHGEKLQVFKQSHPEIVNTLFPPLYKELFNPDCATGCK
human Retinoic Acid Receptor gamma (RARg), RARG (gene 5916), sequence (P13631 whole entry, looked up, the tested form may be a part): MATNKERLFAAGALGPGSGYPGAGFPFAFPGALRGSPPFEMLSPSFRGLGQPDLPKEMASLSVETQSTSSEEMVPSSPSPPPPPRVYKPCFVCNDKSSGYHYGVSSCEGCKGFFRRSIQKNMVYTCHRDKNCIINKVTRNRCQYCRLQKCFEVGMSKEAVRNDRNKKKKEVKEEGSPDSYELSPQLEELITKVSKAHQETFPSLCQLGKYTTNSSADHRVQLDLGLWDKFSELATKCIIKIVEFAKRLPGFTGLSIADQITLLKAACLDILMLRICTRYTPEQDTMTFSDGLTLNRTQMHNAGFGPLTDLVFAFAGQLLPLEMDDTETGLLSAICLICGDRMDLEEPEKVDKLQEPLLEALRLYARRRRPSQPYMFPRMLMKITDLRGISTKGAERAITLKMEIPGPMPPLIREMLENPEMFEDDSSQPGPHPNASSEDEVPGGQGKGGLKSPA
human Peroxisome Proliferator-activated Receptor alpha (PPARa), PPARA (gene 5465), sequence (Q07869 whole entry, looked up, the tested form may be a part): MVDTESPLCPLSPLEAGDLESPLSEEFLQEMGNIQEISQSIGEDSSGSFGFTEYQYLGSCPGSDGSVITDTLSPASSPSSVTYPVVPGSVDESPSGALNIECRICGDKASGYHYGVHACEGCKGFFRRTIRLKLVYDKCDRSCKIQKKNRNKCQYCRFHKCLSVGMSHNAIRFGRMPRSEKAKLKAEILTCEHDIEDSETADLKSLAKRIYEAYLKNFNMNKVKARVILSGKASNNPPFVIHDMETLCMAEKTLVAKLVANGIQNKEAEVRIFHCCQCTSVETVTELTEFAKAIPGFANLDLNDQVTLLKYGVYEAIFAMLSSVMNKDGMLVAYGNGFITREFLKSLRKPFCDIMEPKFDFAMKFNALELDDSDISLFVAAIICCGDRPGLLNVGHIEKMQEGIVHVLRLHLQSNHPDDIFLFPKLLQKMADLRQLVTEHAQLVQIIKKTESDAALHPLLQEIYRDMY
Myc proto-oncogene protein (Homo sapiens), sequence (P01106 whole entry, looked up): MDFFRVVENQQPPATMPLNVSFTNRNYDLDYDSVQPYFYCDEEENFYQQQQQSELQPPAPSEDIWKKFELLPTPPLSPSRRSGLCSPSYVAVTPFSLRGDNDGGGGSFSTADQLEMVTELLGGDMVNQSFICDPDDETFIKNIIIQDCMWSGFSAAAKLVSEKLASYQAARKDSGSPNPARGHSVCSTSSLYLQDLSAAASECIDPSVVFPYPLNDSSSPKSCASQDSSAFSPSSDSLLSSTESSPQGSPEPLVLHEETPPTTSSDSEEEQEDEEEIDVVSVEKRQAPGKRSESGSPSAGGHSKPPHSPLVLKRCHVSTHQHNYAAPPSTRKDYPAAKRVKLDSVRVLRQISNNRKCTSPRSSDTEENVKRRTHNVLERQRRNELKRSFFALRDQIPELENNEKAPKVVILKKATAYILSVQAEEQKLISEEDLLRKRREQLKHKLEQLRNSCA
Cellular tumor antigen p53 (Homo sapiens), sequence (P04637 whole entry, looked up, the tested form may be a part): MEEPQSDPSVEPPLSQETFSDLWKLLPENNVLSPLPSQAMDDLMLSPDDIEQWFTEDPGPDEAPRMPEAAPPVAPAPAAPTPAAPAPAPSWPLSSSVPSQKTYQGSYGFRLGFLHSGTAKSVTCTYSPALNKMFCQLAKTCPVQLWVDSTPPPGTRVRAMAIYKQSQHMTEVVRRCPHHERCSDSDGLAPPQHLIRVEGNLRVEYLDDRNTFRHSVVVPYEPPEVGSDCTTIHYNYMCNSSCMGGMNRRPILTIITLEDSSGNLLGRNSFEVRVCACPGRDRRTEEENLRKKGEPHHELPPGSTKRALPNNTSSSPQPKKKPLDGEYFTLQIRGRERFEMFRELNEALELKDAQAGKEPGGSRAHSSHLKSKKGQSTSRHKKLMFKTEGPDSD
Nuclear receptor subfamily 1 group I member 2 (Homo sapiens), sequence (O75469 whole entry, looked up, the tested form may be a part): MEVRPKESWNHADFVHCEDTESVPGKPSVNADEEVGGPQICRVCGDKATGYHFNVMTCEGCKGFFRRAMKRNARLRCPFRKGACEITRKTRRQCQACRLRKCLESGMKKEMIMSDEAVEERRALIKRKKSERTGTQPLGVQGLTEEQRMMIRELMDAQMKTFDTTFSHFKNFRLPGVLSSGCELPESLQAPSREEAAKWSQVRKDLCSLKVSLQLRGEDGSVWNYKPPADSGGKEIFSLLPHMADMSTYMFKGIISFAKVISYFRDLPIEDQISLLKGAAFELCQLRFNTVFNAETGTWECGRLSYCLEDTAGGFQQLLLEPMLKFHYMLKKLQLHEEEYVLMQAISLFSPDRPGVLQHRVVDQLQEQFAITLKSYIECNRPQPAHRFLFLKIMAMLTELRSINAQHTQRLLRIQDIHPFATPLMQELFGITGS
human Peroxisome Proliferator-activated Receptor delta (PPARd), PPARD (gene 5467), sequence (Q03181 whole entry, looked up): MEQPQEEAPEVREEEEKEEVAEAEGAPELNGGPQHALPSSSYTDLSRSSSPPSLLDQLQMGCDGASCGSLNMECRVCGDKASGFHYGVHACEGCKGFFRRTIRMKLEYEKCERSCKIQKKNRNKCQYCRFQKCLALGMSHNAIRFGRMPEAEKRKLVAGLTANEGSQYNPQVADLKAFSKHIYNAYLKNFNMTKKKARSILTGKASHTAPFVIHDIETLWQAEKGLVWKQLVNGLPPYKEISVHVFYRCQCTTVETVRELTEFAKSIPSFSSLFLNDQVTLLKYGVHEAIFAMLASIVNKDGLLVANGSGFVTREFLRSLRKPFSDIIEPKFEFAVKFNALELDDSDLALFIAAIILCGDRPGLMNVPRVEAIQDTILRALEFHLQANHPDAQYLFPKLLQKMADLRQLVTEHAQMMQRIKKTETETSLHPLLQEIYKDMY

Take `CNC(=S)NN`: the outcome in test [1], in test [2], in test [3], in test [4], in [5] and in [6] was inactive. In addition, the outcome in test [7], in test [8], in [9] and in [10] was inactive.
Consider `COCC(C)N` (stereo not drawn), for which the molecule was classed as inactive in test [1], in test [2], in test [11], in test [4], in test [12] and in [5]. For the same molecule, the outcome in test [6], in [13], in test [14] and in test [10] was inactive.
Take `O=S1(=O)OC(c2ccc(O)cc2)(c2ccc(O)cc2)c2ccccc21`: the molecule was called inactive in test [1], in [2], in test [3], in test [13] and in [14].
Consider `CC(C)(C)C(=O)CCc1ccc(Cl)cc1`, for which the result in [1], in test [2], in test [3], in test [14], in test [8] and in test [10] was inactive.
For `CCOC(F)(F)C(F)(F)C(F)(F)C(F)(F)F`, the call in [1], in test [2], in [11], in [4], in test [5] and in test [13] was inactive. Moreover, the call in test [14] was inactive.
For the molecule `C=C(C)C(=O)OCCO`, the call in [1], in test [2], in test [3], in [11], in test [13] and in test [14] was inactive. The result in [8], in [9] and in test [10] was inactive.
Take `CCN(CCC#N)c1ccc(N=Nc2c(Cl)cc([N+](=O)[O-])cc2Cl)cc1`: the molecule was called inactive in [1], in test [2], in test [11], in test [4], in [12] and in test [5]. Moreover, the molecule was called inactive in [8]. The AC50 in test [13] is 16.3 µM (active); in [14], 1.05 µM (active).
As to `Cc1ccc(C(C)(C)C)cc1`, the molecule was called inactive in test [1], in test [2], in test [11], in test [4], in test [12] and in test [6]. Moreover, the molecule was called inactive in [14], in test [9] and in [10].
Regarding `[Cl][In]([Cl])[Cl]`, the outcome in test [1], in test [2], in [11], in test [4], in [12] and in [5] was inactive. Also, the result in test [7], in [14], in test [8], in [9] and in test [10] was inactive.
Take `C1CN(SSN2CCOCC2)CCO1`: the molecule was classed as inactive in test [1], in test [2], in test [11], in test [4] and in test [14].
`C=COCCCC`: the outcome in test [1], in test [2], in [3], in [4], in test [5] and in test [7] was inactive. For the same molecule, in [10], the molecule was classed as inactive.
Take `c1cc(C(c2ccc(OCC3CO3)cc2)C(c2ccc(OCC3CO3)cc2)c2ccc(OCC3CO3)cc2)ccc1OCC1CO1` (stereo not drawn): the figures for the half-maximal activity concentration (AC50) in test [1], in test [3] and in test [11] were 22 µM (active), 21.1 µM (active) and 25.6 µM (active), respectively. Besides, the outcome in [2], in test [5], in test [7], in test [13] and in test [14] was inactive.
For the molecule `COC(=O)c1ccccc1OC`, the call in test [1], in test [2], in test [3], in test [11], in [12] and in test [14] was inactive. In addition, the molecule was called inactive in [10].
